# Test system: HepG2
# Experiment: GSK_TCMDC: Percent inhibition of human HepG2 cell line. Test compounds present at 10uM.
# Type: functional
row,Structure (SMILES),Inhibition [%]
1,Clc1ccc2c(NCc3ccccn3)ccnc2c1,0
2,Cc1noc(C)c1-c1cccc(C(=O)NC2CCN(CCNC(=O)C(c3ccccc3)c3ccccc3)CC2)c1.O=C(O)C(F)(F)F,27
3,CC(=O)Nc1cccc(C(=O)Nc2cccc(-c3ccc(-c4nc5cccc(C)c5[nH]4)cc3)c2)c1,29
4,CCOC(=O)c1c(C)noc1Nc1cccc(C)c1C,8
5,CC[C@H](C)CNC(=O)c1cncc(-c2cccc(CN3CCC(N4CCCC4)CC3)c2)c1.O=C(O)C(F)(F)F,0
6,CCN(CC)CCNc1nc(C=Cc2ccc(Cl)cc2)nc2cc3ccccc3cc12,83
7,CC(Cc1ccc(NS(=O)(=O)c2ccc(CC(C)NCCc3cccc(Cl)c3)cc2)cc1)NCCc1cccc(Cl)c1 (configuration not stated),12
8,CCCCCNc1nc2nc(N)nc(N)c2nc1-c1ccccc1.Cl,9
9,CC(C)(C)C/C=C\c1ccc(C(=O)NCC2CC2)cc1,0
10,CCN(CCCN1CCCCC1)c1cc(C)nc(Nc2ccc(C)c(F)c2)n1.O=C(O)C(F)(F)F,20
11,Br.c1cc(C2=NC3CCCCC3N2)ccc1OCCCCCOc1ccc(C2=NC3CCCCC3N2)cc1 (configuration not stated),80
12,COc1cc2c(cc1S(=O)(=O)c1ccc(OCc3ccc(Cl)cc3)cc1)CCN(Cc1ccc(NC(C)=O)s1)CC2,3
13,Cc1[nH]cc(Br)c(=O)c1-c1ccc(Oc2ccccc2)cc1,0
14,O=c1cc(NCCC(CNCc2ccc(Br)o2)NCc2cc(Br)cc(Br)c2)[nH]c2ccccc12 (configuration not stated),2
15,COc1ccc2c(-c3ccccc3)noc2c1,0
16,Cc1cc(N[C@@H](Cc2ccccc2)C(=O)NCc2cccc(F)c2)nc(NCC2CCCCC2)n1.O=C(O)C(F)(F)F,43
17,CCN(CCCN1CCCCC1)c1cc(C)nc(Nc2cc(Cl)cc(Cl)c2)n1.O=C(O)C(F)(F)F,34
18,CC(=O)c1c(Cc2cccc(C(F)(F)F)c2)c[nH]c1C,6
19,COc1cc2nc(NCCc3cccc(Cl)c3)nc(NCc3ccccc3)c2cc1OC,97
20,CCCC(C)Nc1nc(C)cc(N[C@@H](CC(C)C)C(=O)NCCc2ccccc2)n1.O=C(O)C(F)(F)F (some centres not stated),9
21,CN(C)C(=O)c1cc(CNCc2ccccc2)ccc1-c1cccc(CNCc2ccc(-c3ccccc3)cc2)c1.O=C(O)C(F)(F)F,27
22,COc1cc(NC(=O)/C=C/c2ccccc2OC(F)(F)F)cc(OCCN2CCN(CCN3CCOCC3)CC2)c1.O=C(O)C(=O)O,20
23,CCC(C)NC(=O)Nc1ccc(-c2cccc(-c3nc4cccc(C)c4[nH]3)c2)cc1 (configuration not stated),55
24,Nc1nc(Nc2cccc(Cl)c2)ncc1C(=O)NCc1ccncc1,3
25,CCCC(CNCc1ccccc1)CNc1cc(=O)c2ccccc2[nH]1 (configuration not stated),2
26,O=C(/C=C/c1ccc2ccccc2c1)NCC1(c2ccc(-c3ccccc3)cc2)CCOCC1,9
27,Nc1ncc(OC2CCCCC2)c(N)n1,0

# — ChEMBL document CHEMBL1157539, “Thousands of chemical starting points for antimalarial lead identification” (Nature, 2010)
